In the supplement of paper PMC10681739:

The sequences below were run against T1, ETS1 (UniProt P14921) (assay: ETS1 binding intensity (PBM fluorescence) in presence of RUNX1, normalised to ETS1-only experiment (arbitrary fluorescence units); higher = stronger binding). Settings: ETS1 concentration 1 nM; RUNX1 concentration 25 nM.
T1 sequence: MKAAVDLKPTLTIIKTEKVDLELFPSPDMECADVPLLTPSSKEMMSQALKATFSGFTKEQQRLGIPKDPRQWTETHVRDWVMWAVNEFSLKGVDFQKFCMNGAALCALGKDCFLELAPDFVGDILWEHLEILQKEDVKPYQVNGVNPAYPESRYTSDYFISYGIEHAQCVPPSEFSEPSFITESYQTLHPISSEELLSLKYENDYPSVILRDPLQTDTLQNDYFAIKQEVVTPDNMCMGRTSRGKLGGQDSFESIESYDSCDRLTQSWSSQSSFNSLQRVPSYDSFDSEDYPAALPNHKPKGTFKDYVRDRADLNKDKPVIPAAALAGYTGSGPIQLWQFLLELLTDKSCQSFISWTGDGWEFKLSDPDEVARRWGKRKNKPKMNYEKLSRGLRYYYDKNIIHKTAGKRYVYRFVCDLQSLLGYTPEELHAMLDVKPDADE
Description: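 Cooperative genomic-context PBM: 36-bp genomic probes with neighbouring ETS1 and RUNX1 sites, double-stranded on Agilent 4x180k arrays. Full-length recombinant human ETS1 (1 nM) was incubated alone or with RUNX1 (25 nM) and detected with anti-ETS1 antibody plus Alexa488 secondary. Value is the median fluorescence intensity over 4 replicate spots; the ETS1+RUNX1 data were normalised to the ETS1-only data using probes without RUNX1 sites. The 36-bp variable region sits on the array probe with constant linker/primer flanks that are not printed.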
AGCTGCAGTTGGGCAGGAAACCACAATGTCGAAGAC gave an ETS1 binding intensity of 5770. Sequence AGTAGGATGGGAGGAAGTGGTTTGTAAGAGGAGGAC has an ETS1 binding intensity of 2740. AATCCCGGAAACGCGGATTCAGCGGAGCGCGGTGAC gave an ETS1 binding intensity of 1500. Sequence CCTGACTTCCTCCTCCCCCTCCCGCCACAATTCCGC has an ETS1 binding intensity of 1620. With GATGGGCGAGTCAGGAAACCACAGCTCTGAGGGTGG the ETS1 binding intensity was 1190. For AATCCAACACTTCCTCCTCCACCGCAGAAAGGCAAC, the ETS1 binding intensity was 966. TGAGCAAGTTCCTTCCTGTCTGTGGTCCAGGGTTTA showed an ETS1 binding intensity of 881. Work on ATGCGAGTCTGCTTCCTGCCACAAATCACAATTTGA yielded an ETS1 binding intensity of 686. TGCTTAGAACACGGAAACACTGAGGTTTTACTTTGA was tested, and the ETS1 binding intensity was 560. With CCAGAGCACATCCTACACGCACCACAACCTGAAAAC the ETS1 binding intensity was 396. GATCTGCTTGGCTTCCTGTGGTCGCTGACTCACAGT showed an ETS1 binding intensity of 1010. For GCAAGGTGGAGAGGAGGATGTGGCTTACCAGCAATT, the ETS1 binding intensity was 1990. GGGCAGGCCGGATGTGGGAGACCACAAAGCCCAAGG was tested, and the ETS1 binding intensity was 27500. Sequence TGGATGGCAAGCAACGGAAACCGCAAACAGGGCTGT has an ETS1 binding intensity of 6230. GCTCTGCAGGATGTGGCTGTGACCGCAGTGAGGAGC gave an ETS1 binding intensity of 11800. Sequence GATGCTCTAACAGGAAGTGGGTTAAGGAGCTGCACT has an ETS1 binding intensity of 14100. For CTGTTTCCGAGTAAAGTAGGGTGTGTGGGTCACATG, the ETS1 binding intensity was 395. For TACGTCACTTCCGGGCCGCCGTCCTGCGGGCAAGGG, the ETS1 binding intensity was 3920. With CTAGGGAGAGGATGTGAGTTTGTCTGTGGGGGTGGT the ETS1 binding intensity was 828. For AAACAGGAAATCACAGCAGCGTTGCGGAGTGGAGCA, the ETS1 binding intensity was 1110. With TGACATGGCTTCCGCCTTGGGCTTTGTGGTCTCCCA the ETS1 binding intensity was 1150. ACAGGAAACTAAAATAAGAACAGAAAACCAAGACAG was tested, and the ETS1 binding intensity was 852. GCAGAGTTTACAACAGGATGTGGTTATTGGCGCTGC was tested, and the ETS1 binding intensity was 46800. CCCCTCCCTGCTTCCTGTGTGGTGAGGGGTGATCAG showed an ETS1 binding intensity of 2040. TCAGGAAGTGGTGTGACCAGCATGTGAACCGCGGCA gave an ETS1 binding intensity of 1110. Work on CTCTTCCGCTCAGTCATCCTCAGAGGTGGTAAGACT yielded an ETS1 binding intensity of 387. TTGGTTGTTGCCAGAGGATGTGGGTTGGCGGGGGAG was tested, and the ETS1 binding intensity was 4480. With TGATAAAACACAGGATGTGGTAAGGGAGCTGGCCAA the ETS1 binding intensity was 14200. TGGCTTGAGCTCAGGAAGTTGTGGCTGCAGTAAGCT was tested, and the ETS1 binding intensity was 1970. Work on AACTGCCTGGTGGCCGGAAACCGCTGGAGGGAGGGC yielded an ETS1 binding intensity of 10100. In the case of AGGCCGCTTCCTCCCACATGAAACCGCAGGCTTCGG, the ETS1 binding intensity is reported as 1590. With ATTACAGGAAGTATGTCCTCCTCTGCCTAACCACTG the ETS1 binding intensity was 2210. For GCTGGGGCAGGAAGCTTCTAGGCCACAGACAGGACG, the ETS1 binding intensity was 1360. Work on TCCCTCATGAGCTTCTTCCGCCCGCAACACGAGACT yielded an ETS1 binding intensity of 481. GGGAACTCACACCGGAAACCACAGAACCAAGAGTGG was tested, and the ETS1 binding intensity was 16300. Work on CACTTGTCCTTCCTGGCCTGCGGCCGCCACCACTTC yielded an ETS1 binding intensity of 372. AGACGGTAGGCCAGGAAACCGCAGGCCCCTGCCGGG was tested, and the ETS1 binding intensity was 3730. Work on AAAAGGCACCAGGAAATGACAGCACCGCAGCACGCC yielded an ETS1 binding intensity of 2020. CTCGGCGCGACGGATATTCCCGTGACCGCCGGGTTC showed an ETS1 binding intensity of 920. AATCATCAGGGAAATGCAAATCAAAACCACAATCAG gave an ETS1 binding intensity of 1200.
